# In all, about 290,000 compounds went through this assay and about 160 (0.055%) were called active. Cut-off read from the data, not from the text of the source: active = inhibition above about 50%; inactive = the rest. Many of the other results were omitted from the sample, so actives are more common in it than they were.
# Biological target: Tyrosine-protein phosphatase non-receptor type 22 (Homo sapiens) (UniProt Q9Y2R2)
# Assay: PTPN22 lymphoid phosphatase activity blockers – biochemical, fluorescence intensity, uHTS (AID 1779);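 note: plate controls were vehicle with enzyme for no effect and no enzyme for full effect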
# Conditions: recombinant LYP phosphatase, at 11.5 µM, hits give high values
# Chain of Tyrosine-protein phosphatase non-receptor type 22 (Homo sapiens) (Q9Y2R2 whole entry, looked up): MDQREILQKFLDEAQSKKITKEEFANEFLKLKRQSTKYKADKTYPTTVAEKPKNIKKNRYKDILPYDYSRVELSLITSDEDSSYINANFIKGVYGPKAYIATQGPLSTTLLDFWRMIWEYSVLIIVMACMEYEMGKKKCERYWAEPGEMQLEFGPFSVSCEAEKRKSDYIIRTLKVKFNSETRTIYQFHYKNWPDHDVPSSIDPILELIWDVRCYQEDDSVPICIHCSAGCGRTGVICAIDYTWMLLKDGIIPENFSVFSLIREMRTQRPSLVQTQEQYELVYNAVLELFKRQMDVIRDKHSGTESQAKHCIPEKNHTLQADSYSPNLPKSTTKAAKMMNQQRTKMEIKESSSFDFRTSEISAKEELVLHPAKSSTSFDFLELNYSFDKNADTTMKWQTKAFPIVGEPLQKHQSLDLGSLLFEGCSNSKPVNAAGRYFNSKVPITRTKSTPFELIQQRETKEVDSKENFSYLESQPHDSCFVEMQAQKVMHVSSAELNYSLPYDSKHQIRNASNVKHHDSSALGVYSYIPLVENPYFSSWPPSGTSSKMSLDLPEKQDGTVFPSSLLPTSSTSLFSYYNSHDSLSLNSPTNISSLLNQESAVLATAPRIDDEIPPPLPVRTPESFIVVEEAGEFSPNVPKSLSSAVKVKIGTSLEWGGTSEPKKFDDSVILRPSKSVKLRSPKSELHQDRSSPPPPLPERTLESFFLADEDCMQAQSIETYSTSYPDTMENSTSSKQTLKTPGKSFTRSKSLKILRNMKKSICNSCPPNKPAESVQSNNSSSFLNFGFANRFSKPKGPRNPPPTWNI
row,Structure (SMILES),inhibition
1,Cc1ccc(N=Nc2c(O)n(CN3CCOCC3)c3ccccc23)cc1,72% (active)
2,CCOC(=O)NC(=O)C(=CNc1cccc(C)c1)C(=O)NC(=O)OCC,-4.7% (inactive)
3,Cc1cc2c(c(SCC(=O)NCc3ccc(Cl)cc3)n1)C(=O)OC2,-1.3% (inactive)
4,Cc1cccc(N2CCN(C(=O)c3ccc(Cl)c(NC4=NC5CS(=O)(=O)CC5S4)c3)CC2C)c1 (stereo not drawn),-0.7% (inactive)
5,Fc1ccc(-c2csc(=S)[nH]2)cc1,-2% (inactive)
6,COc1cccc(CNC(=O)c2csc3c2CCCC3)c1,-8.1% (inactive)
7,COCCN(C(=O)c1csnn1)C(C(=O)NC1CCCCC1)c1ccc(C)cc1 (stereo not drawn),-9.2% (inactive)
8,CC(=O)N(CC(=O)O)c1ccccc1,-0.7% (inactive)
9,O=C(COC(=O)COc1ccc(Cl)cc1)Nc1ccc(F)c([N+](=O)[O-])c1,2.2% (inactive)
10,N/C(=N\N=C\c1ccco1)SC1CC(=O)N(c2ccc(C(=O)O)cc2)C1=O (stereo not drawn),1.7% (inactive)
11,CCOc1ccc(C2C(C#N)=C(N)Oc3cc(C)n(CCN(C)C)c(=O)c32)cc1OCC (stereo not drawn),-1.7% (inactive)
12,CCc1nc2cc([N+](=O)[O-])c([N+](=O)[O-])cc2[nH]1,54.4% (active)
13,COc1ccc2c(-c3ccccc3)cc(N3CCOCC3)nc2c1,72.7% (active)
14,COCCN1C(=O)/C(=C2/C(=O)N(CC(=O)Nc3ccccc3Cl)c3ccccc32)SC1=S,-3.5% (inactive)
15,O=C(NC1CCCCCC1)C(=O)NC1CCCC1,-2.9% (inactive)
16,O=C(O)C1Nc2c(cccc2C(F)(F)F)C2C=CCC12 (stereo not drawn),-2.1% (inactive)
17,O=C(O)C1CCCCC1C(=O)Nc1ccc(F)c(F)c1 (stereo not drawn),51.4% (active)
18,CC(=O)CCS(=O)(=O)c1ccc(NC(C)=O)cc1,-5.5% (inactive)
19,Cc1cc(C)cc(OCC(=O)N/N=C\c2cn(C)nc2C)c1,76.1% (active)
20,COc1cc(N(C)C)c([N+](=O)[O-])cc1C(=O)NC(C)CNc1ccc([N+](=O)[O-])cc1Cl (stereo not drawn),-7.4% (inactive)
21,O=C1CC(N2CCN(c3cccc(C(F)(F)F)c3)CC2)C(=O)N1c1ccc(F)cc1 (stereo not drawn),4.8% (inactive)

row,Structure (SMILES),inhibition
1,O=C(c1cccs1)c1no[n+]([O-])c1C(=O)c1cccs1,55.5% (active)
2,Cc1ccc(C(=O)c2no[n+]([O-])c2C(=O)c2ccc(C)cc2)cc1,-5.8% (inactive)
3,CC(=O)c1sc(NC(=O)C(C)Oc2ccc3c(C)cc(=O)oc3c2)nc1C (stereo not drawn),-5.1% (inactive)
4,c1ccc(-c2nc(-c3ccccn3)nc(-c3ccccn3)n2)nc1,-4% (inactive)
5,c1ccc2c(CN3CCCCC3)csc2c1,68.1% (active)
6,NC(=O)CC(NC(=O)Cc1ccc(Br)cc1)c1ccc(NC2CCC2)c([N+](=O)[O-])c1 (stereo not drawn),-1.3% (inactive)
7,CC(=O)Nc1ccc(S(=O)(=O)N2CCC(NC(=O)C(Cc3ccc(C)cc3)NC(C)=O)CC2)cc1 (stereo not drawn),-16% (inactive)
8,Cc1ccc(CN(CC(=O)NC(C)(C)C)C(=O)CNC(=O)c2cccs2)cc1,-5.3% (inactive)
9,Cn1c(=O)c2ncn(CC(=O)N/N=C/c3ccco3)c2n(C)c1=O,-9.9% (inactive)
10,COc1cccc(C(=O)NNC(=O)C(=O)N2CCCCC2)c1,-8.5% (inactive)
11,CC(=O)N1CCN(c2ccc(NC(=O)c3ccc(OCc4ccccc4)cc3)cc2)CC1,-3.8% (inactive)
12,COc1cc(SC#N)ccc1N=Cc1c(C)[nH]n(-c2ccc(C)cc2C)c1=O,-3.1% (inactive)
13,Clc1ccc2scc(CN3CCCCC3)c2c1,-6.7% (inactive)
14,N#C/C(=C\c1ccccc1O)C(=O)Nc1cccnc1,-9% (inactive)
15,COc1cc(/C=C2\SC(=O)N(c3ccccc3Cl)C2=O)cc([N+](=O)[O-])c1O,11.7% (inactive)
16,CCOC(=O)c1ccc(NC(=S)NC(=O)c2nn(CC)cc2Br)cc1,1.9% (inactive)
17,Cn1nc(-c2ccc(Cl)cc2)nc2c(=O)n(C)c(=O)nc1-2,-0.7% (inactive)
18,COc1ccc(C2CC(c3ccc(C)cc3)=NN2C(=O)CCC(=O)O)cc1OC (stereo not drawn),89.2% (active)
19,COc1ccc2c(C)cc(N3CCOCC3)nc2c1,-0.1% (inactive)
20,O=C(NCc1ccco1)c1ccc2ccccc2n1,56.3% (active)
21,c1ccc2c(CN3CCOCC3)csc2c1,-4.5% (inactive)

row,Structure (SMILES),inhibition
1,CCN(CCO)Cc1csc2ccc(C(C)(C)C)cc12,52.5% (active)
2,CSc1nc2ccc(NS(=O)(=O)c3ccc(Cl)s3)cc2s1,1.1% (inactive)
3,O=[N+]([O-])c1cc(Cl)cc(/C=N/n2cnnc2)c1O,3.8% (inactive)
4,Nc1nc(NCCN2CCOCC2)nc(NCc2ccccc2)c1[N+](=O)[O-],-6% (inactive)
5,CCc1nc2cc(Cl)c(Cl)cc2[nH]1,-3% (inactive)
6,CCOC(=O)COc1c(/C=N\O)cc(Cl)cc1OC,-4.2% (inactive)
7,COc1ccc(NC(=S)N(CCN(C)C)C(C)c2ccncc2)cc1Cl (stereo not drawn),-7.3% (inactive)
8,COc1ccccc1CC(=O)Nc1ccc(S(=O)(=O)N2CCN(C)CC2)cc1,-10.4% (inactive)
9,OC(COC(c1ccccc1)c1ccccc1)CN1CCOCC1 (stereo not drawn),1.2% (inactive)
10,CCOc1ccc(Nc2nc(N)c([N+](=O)[O-])c(N3CCN(CC)CC3)n2)cc1,-3.7% (inactive)
11,Cc1ccccc1NC(=S)NC(NC(=O)c1ccccc1C)C(Cl)(Cl)Cl (stereo not drawn),-5.7% (inactive)
12,Cc1cc([N+](=O)[O-])ccc1N1C(=O)c2ccc(C(=O)Nc3ccccc3C(=O)O)cc2C1=O,-5.4% (inactive)
13,COc1cc(/C=C2\SC(=O)N(CC(=O)Nc3cccc(C)c3)C2=O)cc([N+](=O)[O-])c1O,4.5% (inactive)
14,Nc1ccc(N2CCN(CCCCN3C(=O)C4CCCN4C3=O)CC2)cc1 (stereo not drawn),-25% (inactive)
15,CC(C)c1c(O)c2c(n(-c3ccccc3)c1=O)CCCC2,1% (inactive)
16,COc1ccc(NC(=O)CC#N)cc1OC,0.1% (inactive)
17,O=C(OC1CCOC1=O)c1cccc(S(=O)(=O)N2CCc3ccccc3C2)c1 (stereo not drawn),-8.2% (inactive)
18,COC(=O)c1ccc2c(c1)NC(=O)C(N1CCCCC1)S2 (stereo not drawn),1% (inactive)
19,Cc1cccc(C)c1Nc1nnc(SC/C(O)=C(\C#N)c2nc3ccccc3[nH]2)s1,4.2% (inactive)
20,CC(=O)NS(=O)(=O)c1ccc(NC(=O)C2C3C=CC(C3)C2C(=O)O)cc1 (stereo not drawn),59.6% (active)
21,O=C(NNC(=O)c1cccc(Br)c1)C(=O)N1CCCCC1,60% (active)
